Key:
Type in all cases: functional
Plasmodium falciparum [1] = experiment: GSK_TCMDC: Inhibition of Plasmodium falciparum 3D7 in whole red blood cells, using parasite LDH activity as an index of growth. Test compounds present at 2uM
Plasmodium falciparum [2] = experiment: GSK_TCMDC: Inhibition of Plasmodium falciparum Dd2 in whole red blood cells, using parasite LDH activity as an index of growth. Test compounds present at 2uM
HepG2 = experiment: GSK_TCMDC: Percent inhibition of human HepG2 cell line. Test compounds present at 10uM.

| Structure (SMILES) | Inhibition (Plasmodium falciparum [1]) | Inhibition (Plasmodium falciparum [2]) | Inhibition (HepG2) |
| --- | --- | --- | --- |
| CNC(=O)CNC(=O)COc1cccc2ccccc12 | 98% | 0% | 3% |
| CCN1CCN(c2cc(C)c3cc(NC(=O)c4ccc(OC)c(OC)c4)ccc3n2)CC1 | 90% | 23% | 28% |
| Cc1cc2[nH]c(-c3ccc(C(=O)NCCCN4CCN(c5cccc(Cl)c5)CC4)s3)nc2cc1Cl | 100% | 93% | 7% |
| CCOc1ccc2nc(C)cc(N/N=C/c3ccccc3[N+](=O)[O-])c2c1 | 100% | 99% | 91% |
| CCCCNc1nccc2ccc(-c3ccncc3)cc12 | 93% | 1% | 6% |
| O=C(Nc1cccc(C(F)(F)F)c1)N1CCOC(CCN2CCC(c3ccccc3)CC2)(c2ccc(Cl)c(Cl)c2)C1 (stereo not given) | 87% | 69% | 15% |
| O=C(NCC1CCC(CNCCCc2ccccc2)CC1)Nc1ccc(Cl)c(Cl)c1 (stereo not given) | 99% | 2% | 26% |
| Cc1cc(Nc2ccncc2)n2nc(C)c(-c3ccccc3Cl)c2n1 | 99% | 93% | 2% |
| O=S(=O)(c1cccc(C(F)(F)F)c1)N1CCC(CO)(Cc2cccc(C(F)(F)F)c2)CC1 | 100% | 79% | 3% |
| Cc1cc(Nc2c(C(N)=O)cnc3cc(-c4ccoc4)ccc23)ccc1N1CCN(C)CC1.Cl | 100% | 100% | 7% |
| CCCn1c(Sc2ccc(C#N)c([N+](=O)[O-])c2)nnc1-c1ccc(N(C)C)cc1 | 97% | 98% | 18% |
| O=C(Nc1cccc(F)c1)c1ccc(C(=O)NC2CCN(CC3CCCCC3)C2)cc1.O=C(O)C(F)(F)F (stereo not given) | 96% | 15% | 16% |
| O=C(NC(=O)c1ccccc1)NC1CCN(c2ccnc3cc(Cl)ccc23)C1.O=C(O)C(F)(F)F (stereo not given) | 100% | 99% | 32% |
| Cl.c1ccc2nc(NCCCCCCCCNc3ccc4ccccc4n3)ccc2c1 | 100% | 37% | 52% |
| COc1ccc2nccc([C@@H](O)CN3CCC(NC(=O)C(c4cc5ccccc5o4)N4CCN(Cc5ccccc5)CC4)CC3)c2c1 (stereo not given in full) | 91% | 75% | 30% |
| COc1ccc(Nc2cc(C)nc(NCc3ccc4c(c3)OCO4)n2)cc1 | 99% | 78% | 26% |
| CCCN1CCc2c(sc3nc(SCC(=O)Nc4ccc(C)cc4)n(-c4ccc(C)cc4)c(=O)c23)C1 | 92% | 71% | 0% |
| CS(=O)(=O)c1cccc(-c2cnc(N)c3cc(-c4ccc(F)cc4)ccc23)c1 | 91% | 33% | 28% |
| COc1cccc2c(NN=Cc3cccc(Cl)c3)ccnc12 | 100% | 77% | 19% |
| COc1cccc(-n2ncc3c(N/N=C/c4ccc(CN(C)CCN(C)C)cc4)ncnc32)c1 | 100% | 91% | 29% |
| CCOC(=O)c1c[nH]c2c(sc3cc(OC)ccc32)c1=O | 96% | 93% | 0% |
| COc1cc(NCCCNC(=O)c2cc3c(Cl)cc(Cl)cc3[nH]2)nc2ccccc12 | 100% | 100% | 96% |
| CCOC(=O)NOC(C(=O)O)c1ccccc1 (stereo not given) | 99% | 17% | 4% |
| Cc1cc([N+](=O)[O-])ccc1NC(=O)Nc1cccc(C(F)(F)F)c1 | 100% | 100% | 15% |
| Cc1ccc(C)c(NC(=O)NC2CCN(c3ccnc(Nc4ccc(F)cc4)n3)C2)c1 (stereo not given) | 100% | 74% | 0% |
| Cl.Oc1ccc(Cc2ccccc2)cc1CNC1CCCCC1 | 96% | 98% | 30% |
| CC1(C)N=C(N)N=C(N)N1c1cc(Cl)c(Cl)c(Cl)c1.CCS(=O)(=O)O | 93% | 31% | 68% |
| CN(Cc1ccccc1)C(=O)c1nn(CCCN2CCC(N3CCCC3)CC2)cc1-c1ccc(Cl)c(Cl)c1 | 100% | 66% | 43% |
| Cc1cccc2nc(-c3cccc(-c4cccc(C(=O)N5CCCCC5CN5CCC(O)C5)c4)c3)[nH]c12 (stereo not given) | 89% | 71% | 19% |
| CO/C(=C\C=C\c1cc2cc(Cl)c(Cl)cc2[nH]1)C(=O)NCCCCN1CCN(c2ccccc2OC)CC1 | 100% | 96% | 55% |
